From PubChem BioAssay (NCI)
About 83,000 compounds went through this panel and 20% of them were active in at least one assay; those are over-represented in the sample as a whole.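 Treatment: one concentration, 48 hours, 96-well format. Scoring: percent growth, with anything below 10 considered active.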 Activity calls are given as the source filed them.

Experiments:
Experiment in all cases: NCI-60 one-dose screen, 48 h (100 = growth as untreated, 0 = no growth, -100 = all killed)
Conditions in all cases: 10 µM unless noted
[1] = tested on: DU-145 prostate
[2] = tested on: K-562 leukemia
[3] = tested on: MALME-3M melanoma
[4] = tested on: MDA-MB-231 breast
[5] = tested on: RXF 393 renal
[6] = tested on: SF-268 CNS
[7] = tested on: SF-295 CNS
[8] = tested on: SF-539 CNS
[9] = tested on: UACC-257 melanoma
[10] = tested on: M14 melanoma

Measured: growth

C=C1CC[C@@H]2[C@](C)(COC(C)=O)[C@H](OC(C)=O)CC[C@@]2(C)[C@@H]1C/C=C1/C(=O)OC[C@H]1OC(C)=O
active: [5] -7.35% | [8] 8.54%
inactive: [1] 50.9% | [2] 11.1% | [3] 77.7% | [4] 95.8% | [6] 87.1% | [7] 95% | [9] 66.5% | [10] 35.4%

C/C=C/C=N/NC(=S)Nc1ccccc1
inactive: [1] 104% | [2] 88.9% | [3] 96.5% | [4] 89.9% | [5] 119% | [6] 100% | [7] 98.9% | [8] 89.5% | [9] 81.1% | [10] 96.5%

CN(C)CCn1c(=O)c2c3cc4c(cc3n(CCN(C)C)c2c2ccc(Cl)cc21)OCO4
active: [2] -17.8%
inactive: [1] 60.6% | [3] 78.7% | [4] 31.6% | [5] 57.9% | [6] 32% | [7] 32.5% | [8] 69.9% | [9] 71.6% | [10] 50.5%

O=C1C=CC2(NN=C(c3ccccc3)N2c2ccc(Cl)cc2)c2cccc(O)c21 (stereo not given)
active: [9] 5.85%
inactive: [1] 51.9% | [2] 25.5% | [3] 38.8% | [4] 77.4% | [5] 119% | [6] 57.3% | [7] 27.8% | [8] 26.6% | [10] 28.9%

CO[C@H](C(=O)N[C@@H](CCCCNC(=O)OCc1ccccc1)C(=O)OC(C)(C)C)[C@@H]1Cc2cc3cc(OC4CC(OC5CC(O)C(O)C(C)O5)C(O)C(C)O4)c(C)c(O)c3c(O)c2C(=O)[C@H]1OC1CC(OC2CC(OC3CC(C)(O)C(O)C(C)O3)C(O)C(C)O2)C(O)C(C)O1 (stereo not given in full)
inactive: [1] 26.5%
active: [2] 5.35% | [3] -69.4% | [4] -71.8% | [5] -85.9% | [6] -61.5% | [7] -89.5% | [8] -32% | [9] -5.47% | [10] -69.8%

COc1ccc(S(=O)(=O)N(C(C)=O)c2ccccc2/C=C/c2cc[n+]([O-])cc2)cc1
inactive: [1] 16% | [3] 47% | [4] 45.6% | [6] 34.6% | [7] 13.7% | [9] 65.5%
active: [2] 7.61% | [5] -5.21% | [8] -30.4% | [10] -14.3%

COC(=O)CNC(=O)[C@@H](OC)[C@@H]1Cc2cc3cc(OC4CC(OC5CC(O)C(O)C(C)O5)C(O)C(C)O4)c(C)c(O)c3c(O)c2C(=O)[C@H]1OC1CC(OC2CC(OC3CC(C)(O)C(O)C(C)O3)C(O)C(C)O2)C(O)C(C)O1 (stereo not given in full)
active: [3] -35.3% | [5] -75.4% | [7] 6.85% | [8] -28.7% | [9] 6.03% | [10] -32.1%
inactive: [1] 17.2% | [2] 10.2% | [4] 21.5% | [6] 21.1%

O=c1sn(-c2cccc3ccccc23)c(=O)n1Cc1ccccc1
inactive: [1] 108% | [3] 96.5% | [4] 101% | [5] 99.3% | [6] 105% | [7] 105% | [8] 114% | [9] 89.2% | [10] 89.8%
active: [2] 9.59%

Cc1ccc(F)c(NC(=O)Nc2ccc(-c3cccc4[nH]nc(N)c34)cc2)c1
inactive: [1] 27.5% | [6] 30% | [7] 42.8% | [9] 16% | [10] 28.3%
active: [2] 7.81% | [3] -4.64% | [4] 9.7% | [5] -20.1% | [8] 3.67%

Cn1cc(-c2[nH]c3cc(NC(=O)[C@H](N)C4CCCCC4)cc4c3c2C=NNC4=O)cn1
inactive: [1] 30.5% | [7] 16.8% | [9] 21.1%
active: [2] -59.6% | [3] -56.2% | [4] -67.7% | [5] -85.1% | [6] -23.4% | [8] -84.8% | [10] -17.6%

COc1ccc(Cc2cc(-c3ccccc3C)n[nH]c2=O)cc1
inactive: [1] 93.2% | [2] 110% | [3] 154% | [4] 84.6% | [5] 99.2% | [6] 85% | [7] 116% | [8] 97.8% | [9] 119% | [10] 115%

COc1cc2ncnc(Nc3ccc(F)c(Cl)c3)c2cc1NC(=O)/C=C/CN1CCCCC1
active: [1] -42.7% | [2] -28.5% | [3] -80.7% | [4] -68.7% | [5] -92.1% | [6] -74.5% | [7] -55% | [8] -89.9% | [9] -77% | [10] -72%

Cn1cc(-c2ncnc3ccc(-c4cnc(Cl)c(NS(C)(=O)=O)c4)cc23)c2ccccc21
inactive: [1] 25.2% | [2] 48.4% | [4] 27.9% | [6] 27.5%
active: [3] -13.6% | [5] -26.7% | [7] -9.66% | [8] -11.1% | [9] 5.53% | [10] 9.65%

Cn1ncc(Cl)c1-c1cc(C(=O)N[C@H](CN)Cc2ccc(F)c(F)c2)oc1Cl
inactive: [1] 19.1% | [6] 23.1%
active: [2] -32.7% | [3] -78.6% | [4] -43.8% | [5] -52.6% | [7] -65.8% | [8] -75.1% | [9] -89.4% | [10] -78.5%

C=CC(=O)Nc1cccc(Oc2nc(Nc3ccc(N4CCN(C)CC4)cc3)nc3ccsc23)c1
inactive: [7] 23.9%
active: [1] -48.4% | [2] -25.6% | [3] -84.2% | [4] -58% | [5] -83.9% | [6] 3.11% | [8] -92.9% | [9] -80.8% | [10] -81%

N[C@@H]1CCCN(c2c(/C=C3\SC(=O)NC3=O)cccc2-c2ccccc2)C1
inactive: [1] 70.4% | [2] 33.1% | [3] 55.6% | [4] 55.8% | [5] 54.6% | [6] 43% | [9] 44.7% | [10] 54.3%
active: [7] 5.44% | [8] -24.7%

O=C(Cc1ccc(/C=C/C(=O)c2ncc[nH]2)cc1)Nc1ccc(Br)cc1
inactive: [1] 19.9% | [3] 74.4% | [4] 10% | [5] 19.4% | [6] 22.2% | [7] 26.9% | [9] 69.8% | [10] 31.4%
active: [2] 1.86% | [8] -51.1%

CO[C@@H](C)Cn1c(=O)n(C)c2cnc3ccc(-c4cncc(C(C)(C)O)c4)cc3c21
active: [3] -36% | [4] 6.56% | [5] -47.2% | [6] 7.58% | [7] -39.6% | [8] -39.5% | [9] -16.6% | [10] 3.8%
inactive: [1] 13% | [2] 14.8%

C[C@@H](Oc1cc(-c2cnn(C3CCNCC3)c2)cnc1N)c1c(Cl)ccc(F)c1Cl
active: [1] -0.0589% | [2] -38.7% | [3] -88.2% | [4] -58.6% | [5] -87.3% | [6] 1.66% | [7] -72.1% | [8] -95.5% | [9] -83.3% | [10] -77.2%

CCCCN1C(=O)c2cccc3c(-c4ccc5c(c4)ncn5C4CCCCC4)ccc(c23)C1=O
inactive: [1] 101% | [2] 86% | [3] 95.4% | [4] 108% | [5] 118% | [6] 106% | [7] 96.7% | [8] 101% | [9] 103% | [10] 92.1%

O=S1(=O)OC(c2cc(Cl)c(O)c(Br)c2)(c2cc(Cl)c(O)c(Br)c2)c2ccccc21
inactive: [1] 114% | [2] 109% | [3] 115% | [4] 94.8% | [5] 109% | [6] 106% | [7] 127% | [8] 94.6% | [9] 95.4% | [10] 99.4%

COc1cc2c(Oc3ccc4[nH]c(C)cc4c3F)ncnc2cc1OCCCN1CCCC1
inactive: [1] 96.8% | [2] 71.2% | [3] 101% | [4] 104% | [5] 74.7% | [6] 72.2% | [7] 97.7% | [8] 45.2% | [9] 98.8% | [10] 92.8%

O=C1NC(=O)[C@@H](c2cn3c4c(cccc24)CCC3)[C@@H]1c1c[nH]c2ccccc12
inactive: [1] 15% | [3] 59.7% | [4] 34.1% | [6] 34.2% | [7] 19.2% | [9] 38.5%
active: [2] 9.6% | [5] 6.54% | [8] -17.3% | [10] 8.08%
